In PubChem BioAssay AID1159580 (chemical genetic matrix, 2015):
In all, about 5,500 compounds went through this assay and about 2,000 (36%) were called active. Inconclusive results (about 18%) are left out. Rule as the data show it: active = normalized growth mostly below about 0.91 (no sharp cut-off); inconclusive = no clear call, values can overlap the other calls; inactive = mostly above about 0.92. Some of the results follow.

Assay: chemical genetic growth profiling, strain panel (AID 1159580);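 also: tested at 20 µM; growth read once vehicle control cultures reached saturation at 30 °C; 1 = growth at the plate median or of vehicle wells; lower values mean less growth of the strain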
Conditions: S. cerevisiae deletion strains, growth OD

Measured: normalized growth

CC(N)=O
inactive: locus YAL040C, strain CLN3, active compounds read low 0.973 | locus YER002W, strain NOP16, active compounds read low 0.992 | locus YGR078C, strain PAC10, active compounds read low 1 | locus YGR229C, strain SMI1, active compounds read low 1.01 | locus YJR075W, strain HOC1, active compounds read low 0.991 | locus YNL128W, strain TEP1, active compounds read low 0.997 | locus YNL175C, strain NOP13, active compounds read low 0.992 | locus YNL197C, strain WHI3, active compounds read low 1 | locus YNL224C, strain SQS1, active compounds read low 1.04 | locus YOR083W, strain WHI5 (second series), active compounds read low 1 | locus YPL241C, strain CIN2, active compounds read low 0.975
